Experimental data published in PubChem BioAssay AID577 (University of Pittsburgh Molecular Library Screening Center, 2007).
Among all 65,000 compounds or so, about 120 (0.18%) were called active. The entries come from a sample that favours actives as a whole. A number with no mark means an inactive call. Cut-off read from the data, not from the text of the source: active = z-score below about -3; inactive = the rest.

The compounds below were run against Genome polyprotein (West Nile virus) (UniProt P06935) (assay: West Nile NS2B-NS3 proteinase blockers – biochemical, fluorogenic substrate, primary screen (AID 577)). Conditions: WNV NS2B-NS3 protease, fluorogenic substrate Ex360/Em465; active compounds read low.
Sequence of Genome polyprotein (West Nile virus) (P06935 1371-1501 limits assumed): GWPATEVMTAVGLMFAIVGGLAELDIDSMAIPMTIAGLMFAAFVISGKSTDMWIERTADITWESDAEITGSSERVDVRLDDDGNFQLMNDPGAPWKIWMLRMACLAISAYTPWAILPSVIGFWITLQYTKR
Sequence of Genome polyprotein (West Nile virus) (P06935 1502-1679 limits assumed): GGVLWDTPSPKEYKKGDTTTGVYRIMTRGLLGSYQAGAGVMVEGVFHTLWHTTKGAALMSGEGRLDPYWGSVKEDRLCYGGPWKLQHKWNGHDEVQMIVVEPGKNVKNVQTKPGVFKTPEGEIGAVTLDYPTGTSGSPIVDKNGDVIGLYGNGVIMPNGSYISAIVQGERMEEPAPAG
Compound `CCC(C(=O)N1CCOCC1)n1c(C(=O)OC)cc2occc21` (stereo unspecified) has a z-score of -1.12.
With `CCOC(=O)c1ccc(Nc2cc(C)nc3nc(C)nn23)cc1` the z-score was -0.96.
`COc1ccc(NC(=O)Nc2cccc3cccnc23)cc1` was tested, and the z-score was -0.61.
With `O=C(O)C1C2C=CC(C2)C1C(=O)N1CCN(CCO)CC1` (stereo unspecified) the z-score was 0.43.
For `CCCCN(CC)C(=O)CN(C)S(=O)(=O)c1cccc2nsnc12`, the z-score was 1.67.
Compound `COCCN1Cc2cccc(C(=O)Nc3ccccc3OC)c2C1=O` has a z-score of -0.41.
`CCC(=O)N1CCN=C1SCc1ccc(F)cc1` was tested, and the z-score was 0.56.
`Cc1ccc2c(c1)NCC(C(=O)NC1CCC(C)CC1)O2` (stereo unspecified) showed a z-score of 0.12.
For `Cn1c(NC(=O)c2ccco2)c(-c2ccccc2Cl)c(=O)c2ccccc21`, the z-score was -0.04.
`O=C(CNC(=O)c1ccc(Cl)cc1Cl)NCC(=O)Nc1ccccc1N1CCOCC1` showed a z-score of -1.5.
In the case of `Cn1c(=O)[nH]c(=O)c2c1nc(NCCCn1ccnc1)n2Cc1cccc(Br)c1`, the z-score was -0.12.
In the case of `Cn1c(=O)c2[nH]c(NCC3CCCO3)nc2n(-c2ccccc2)c1=O` (stereo unspecified), the z-score was -0.17.
Work on `Cc1cc(C)c(C)c(S(=O)(=O)Nc2ccc(O)cc2)c1C` yielded a z-score of -1.62.
Compound `O=C(Nc1ccccc1N1CCCCC1)c1cccc(F)c1` has a z-score of 0.74.
Compound `CC(=O)Oc1ccc2c(C)c(CC(C)O)c(=O)oc2c1` (stereo unspecified) has a z-score of 5.37.
`CC(=O)N1CSCC1C(=O)O` (stereo unspecified) was tested, and the z-score was -5.15 (active).
For `O=C1CC(Cc2ccccc2)C(=O)N1c1ccc(Cl)cn1` (stereo unspecified), the z-score was -1.5.
`O=C1CSC(c2cccc(F)c2)N1c1ccccc1F` (stereo unspecified) gave a z-score of -0.93.
For `COc1ccc(C(=O)c2oc3ccc(Br)cc3c2NC(C)=O)cc1`, the z-score was -3 (active).
For `Cn1c(=O)[nH]c(=O)c2c1nc(N1CCN(CCO)CC1)n2CCSc1nc2ccccc2s1`, the z-score was 0.89.
In the case of `CCn1cc(C(=O)NCc2ccc(OC)cc2OC)c(=O)c2ccc(C)nc21`, the z-score was 0.31.
`O.O.O.O=S(=O)([O-])OC[C@H]1O[C@@H](O[C@]2(COS(=O)(=O)[O-])O[C@H](OS(=O)(=O)[O-])[C@@H](OS(=O)(=O)[O-])[C@@H]2OS(=O)(=O)[O-])[C@H](OS(=O)(=O)[O-])[C@@H](OS(=O)(=O)[O-])[C@@H]1OS(=O)(=O)[O-].[Al]` gave a z-score of -0.72.
In the case of `COC(=O)c1oc2ccc(Br)cc2c1NC(C)=O`, the z-score was 0.25.
`Cc1ccc(NC(=O)C2CC(c3ccc(F)cc3)=NO2)cc1` (stereo unspecified) was tested, and the z-score was -0.46.
For `CCCS(=O)(=O)N1CCCC(C(=O)N2CCN(c3ccccc3)CC2)C1` (stereo unspecified), the z-score was 0.81.
In the case of `CCCCn1c(CCCNC(=O)CC)nc2ccccc21`, the z-score was 0.2.
